FBA Mtb inh – Mtb FBA enzyme inhibitors, primary screen, biochemical, fluorescence, strain H37Rv | inhibition, % at 1 µM | 2.3% of 360,000 active | purified M. tuberculosis FBA, fluorescence read-out | Fructose-bisphosphate aldolase (Mycobacterium tuberculosis (strain ATCC 25618 / H37Rv)), …
Mtb UGM inh – M. tuberculosis UGM enzyme inhibitors, primary screen, biochemical, fluorescence polarization, single point; UDP-galactopyranose mutase (Mycobacterium tuberculosis (strain ATCC 25618 / H37Rv)), …; purified UGM, fluorescence polarization probe displacement; inhibition, % at 10 µM; 0.06% of 320,000 active; AID 504406, 2011; in the data active = inhibition above about 10%, passing the limit was not always enough; inconclusive = no clear call, values can overlap the other calls
Target sequence (P9WIQ1 whole entry, looked up): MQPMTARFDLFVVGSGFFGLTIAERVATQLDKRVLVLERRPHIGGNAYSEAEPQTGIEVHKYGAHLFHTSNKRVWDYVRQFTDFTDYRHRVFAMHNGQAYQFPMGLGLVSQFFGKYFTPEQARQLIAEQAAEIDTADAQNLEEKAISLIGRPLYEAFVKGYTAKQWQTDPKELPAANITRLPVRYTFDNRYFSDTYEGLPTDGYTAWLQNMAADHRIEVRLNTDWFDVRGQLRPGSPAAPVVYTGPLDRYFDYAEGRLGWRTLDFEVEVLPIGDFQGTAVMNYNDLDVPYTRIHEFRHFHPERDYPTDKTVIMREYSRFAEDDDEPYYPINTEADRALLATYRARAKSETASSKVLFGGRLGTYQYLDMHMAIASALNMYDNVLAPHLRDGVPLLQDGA
Rv3671c protease – Rv3671c serine protease inhibitors, primary screen, biochemical, fluorescence polarization, M. tuberculosis H37Rv. 0.048% of 320,000 active. inhibition, % at 5.96 µM. P9WHR9; in the data active = inhibition above about 38%;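 also: extracellular domain of Rv3671c used as enzyme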
GDH-TPI counter-1 – GDH-TPI coupling enzyme inhibitors, primary screen, artefact control for M. tuberculosis FBA inhibitor project, biochemical, absorbance, full deck. 1.2% of 360,000 active. AID 588335, 2011. inhibition, % at 4.8 µM. GDH-TPI coupled enzyme counterscreen, NADH absorbance; in the data active = inhibition above about 30%
Mtb bLac sens – beta-lactam sensitization of Mtb H37Rv, H37Rv; 0.27% of 330,000 active; M. tuberculosis H37Rv growth with meropenem, percent inhibition; AID 434955, 2010; inhibition, % at 25 µM; call rule not given here;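 also: growth measured after seven days incubation then overnight dye step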
Mtb FBA confirm – M. tuberculosis aldolase blockers, biochemical, fluorescence, strain H37Rv, confirmation; shares compounds with FBA Mtb inh; purified M. tuberculosis FBA, fluorescence read-out; inhibition, % at 1 µM; 78% of 5,600 active
GDH-TPI counter-2 – GDH-TPI coupling enzyme inhibitors, artefact control for M. tuberculosis FBA inhibitor project, biochemical, fluorescence, high throughput; inhibition, % at 1 µM; 81% of 5,600 active; GDH-TPI coupled enzyme counterscreen; shares compounds with FBA Mtb inh; AID 652141, 2013; in the data active = inhibition above about 10%
Each line names hits and unclear results; the compound was inactive in the other large screens (follow-up assays come after a bar, where shown). Hits are enriched below; roughly 3.5% of the tested compounds scored in any of these assays. Rule as the data show it, unless noted: active = inhibition above about 27%; inactive = the rest.

Cc1ccc2nc(-c3ccc(NC(=O)COC(=O)c4ccc(=O)[nH]c4)cc3)sc2c1	FBA Mtb inh 38.7 | Mtb FBA confirm 39.3 | GDH-TPI counter-2 29.8
CCOC(=O)c1cnn(-c2ncnc3sc(C)c(C)c23)c1N	FBA Mtb inh 76.9 | Mtb FBA confirm 84.1 | GDH-TPI counter-2 65.9
COc1ccc2[nH]c(C(=O)NCCc3ccccc3)cc2c1	FBA Mtb inh 48.2 | Mtb FBA confirm inactive | GDH-TPI counter-2 inactive
C=CCNC(=O)CSc1ncc2c(n1)-c1c(csc1SC)CC2	FBA Mtb inh 99.2 | Mtb FBA confirm 82.0 | GDH-TPI counter-2 59.0
CCCCC(=O)Nc1ccc2c(c1)nc1n2CCN(CCOC)C1	FBA Mtb inh 51.5 (no result: Mtb UGM inh, Rv3671c protease, Mtb bLac sens) | Mtb FBA confirm inactive | GDH-TPI counter-2 12.3
Clc1ccc(-c2nc3ccccc3[nH]2)cn1	FBA Mtb inh 72 | Mtb FBA confirm 97 | GDH-TPI counter-2 84
Cc1ccc(-c2nc3cccnc3s2)cc1NS(=O)(=O)c1cccs1	none
N#Cc1nc(-c2ccco2)oc1NCc1ccccc1Cl	FBA Mtb inh 35 | Mtb FBA confirm 89 | GDH-TPI counter-2 79
CS(=O)(=O)N(CC(=O)NCCSCc1ccccc1)c1ccccc1Br	none
Cc1nn(-c2ccccn2)c2c1-c1nc(N)ncc1CC2	FBA Mtb inh 30 | Mtb FBA confirm inactive | GDH-TPI counter-2 inactive
C=CCc1c(C)nc2cc(-c3ccc(C)cc3)[nH]n2c1=O	FBA Mtb inh 27 | Mtb FBA confirm active | GDH-TPI counter-2 active
N=c1c(C(=O)NCc2ccccc2)cc2c(=O)n3ccccc3nc2n1Cc1ccco1	FBA Mtb inh 50 | Mtb FBA confirm 88 | GDH-TPI counter-2 78
CCc1cc(=O)oc2cc(C)cc(OC(C)C(=O)NCCCn3ccnc3)c12 (stereo not given)	FBA Mtb inh 54 | Mtb FBA confirm inactive | GDH-TPI counter-2 inactive
O=C(c1ccc2c3c(cccc13)CC2)C1CCCN(C(=O)c2ccc[n+]([O-])c2)C1 (stereo not given)	FBA Mtb inh 29.3 | Mtb FBA confirm active | GDH-TPI counter-2 164.9
CCN1C(=O)[C@H]2[C@@H](c3ccc(-c4ccc(OC)cc4)cc3)N[C@@](C)(C(=O)OC)[C@H]2C1=O	FBA Mtb inh 99.8 | Mtb FBA confirm 134.9 | GDH-TPI counter-2 93.6
COc1ccc(NC(=O)CN(C)CC(=O)NCCc2ccc(F)cc2)cc1	none (no result: Mtb UGM inh, Rv3671c protease, Mtb bLac sens)
O=C1c2ccccc2NC(c2cccc([N+](=O)[O-])c2)N1CCc1ccccc1 (stereo not given)	none
CCCCN(CC)C(=O)c1cc2cc3ccc(OC)cc3nc2o1	FBA Mtb inh 41, GDH-TPI counter-1 34 | Mtb FBA confirm 98 | GDH-TPI counter-2 78
COc1ccc(Cn2c(=O)[nH]c3cc(C(=O)NCCCOC(C)C)ccc3c2=O)cc1	none
CC(C)c1nc(C(N)=O)c2[nH]c(=O)n(-c3ccc(F)cc3)c2n1	FBA Mtb inh 32 | Mtb FBA confirm active | GDH-TPI counter-2 active
O=C(N/N=C/c1ccoc1)c1ccc(Cl)cc1	none
O=C(O)CCn1c(CO)nc2ccccc21	none
Cc1cc(OCC(=O)NCCCN2CCCC2=O)c2c(C)cc(=O)oc2c1	FBA Mtb inh 103 | Mtb FBA confirm inactive | GDH-TPI counter-2 inactive
COc1ccc(S(=O)(=O)N2CCN(c3ncccn3)CC2)cc1OC	none
CN(C)c1ccc(/C=N\Nc2nc(-c3ccccc3)cc(=O)[nH]2)cc1	none (no result: Mtb UGM inh)
Cn1c(SCC(=O)Nc2ccc(Cl)cc2F)nnc1-c1ccco1	none
Cc1noc(C)c1NC(=O)Nc1cccc2c1O[C@H](CN(C)S(=O)(=O)c1cccs1)[C@@H](C)CN([C@H](C)CO)C2=O	none
COC(=O)c1ccc(C(=O)OC)c(NC(=S)N2CCN(C)CC2)c1	FBA Mtb inh 33 | Mtb FBA confirm 198 | GDH-TPI counter-2 174
Cc1cc(-c2ccccc2)cc(-c2ccccc2)[n+]1CCc1ccccc1	none
CCOCCCNC(=O)c1cc2cc3cc(OC)ccc3nc2o1	FBA Mtb inh 110 | Mtb FBA confirm 91 | GDH-TPI counter-2 66
CCCCn1c(NC(=O)c2ccc(Br)o2)c(S(=O)(=O)c2ccccc2)c2nc3ccccc3nc21	FBA Mtb inh 58.8 | Mtb FBA confirm inactive | GDH-TPI counter-2 inactive
O=C1C=CC(=O)N1c1ccc(-c2nc3ccccc3o2)cc1	FBA Mtb inh 65 (no result: Mtb UGM inh, Rv3671c protease, Mtb bLac sens) | Mtb FBA confirm inactive | GDH-TPI counter-2 inactive
O=c1oc(Nc2cccc(F)c2)nc2ccccc12	FBA Mtb inh 35.9 | Mtb FBA confirm 96.2 | GDH-TPI counter-2 79.2
CSc1scc2c1-c1nc(SCC(=O)C(C)(C)C)ncc1CC2	FBA Mtb inh 29.5 | Mtb FBA confirm 67.0 | GDH-TPI counter-2 48.4
O=C1CCCC/C1=C/NCc1ccc(F)cc1	none
CCOC(=O)Cn1cc(Cn2c3ccccc3c(=O)n2C(C)C)nn1	FBA Mtb inh 68.6 (no result: Mtb UGM inh, Rv3671c protease, GDH-TPI counter-1, Mtb bLac sens) | Mtb FBA confirm inactive | GDH-TPI counter-2 inactive
NS(=O)(=O)c1ccc(C(=O)Nc2ccc(-c3nc4cccnc4s3)cc2)cc1	none
COc1cc(C(=O)OCC(=O)c2c(N)n(C)c(=O)n(C)c2=O)ccc1OCCC(C)C	none
CSc1ccc(CN(C)C(=O)COc2ccc(C(=O)c3ccccc3)cc2)cc1	none
Cc1nc2cccc(C(=O)Oc3ccc([N+](=O)[O-])cc3)c2o1	FBA Mtb inh 43.1 | Mtb FBA confirm 158.6 | GDH-TPI counter-2 146.0
Cc1cc(=O)n2[nH]cc(C(=O)O)c2n1	FBA Mtb inh 38 | Mtb FBA confirm 178 | GDH-TPI counter-2 146
COc1cc(/C=C(/C#N)c2ccccc2)ccc1Oc1ccc([N+](=O)[O-])cn1	none
COc1ccccc1CNc1cc(C)ccn1	none
CCOC(=O)CC(=O)CSc1nc2c(c(C)c1C#N)CCC2	FBA Mtb inh 31 | Mtb FBA confirm 82 | GDH-TPI counter-2 47
CCN1CCN(CCNC(=O)c2ccc(CS(=O)c3ccc(Cl)cc3)o2)CC1 (stereo not given)	none
CCOc1ccc(NC(=O)CN(C)C(=O)c2ccc3c(c2)C(=O)N(CCC(C)C)C3=O)cc1OCC	none
c1coc(-c2nnc3n2C2(CCCC2)Cc2ccccc2-3)c1	none
Cc1nc(Nc2cccc(C(C)O)c2)c2nnn(Cc3ccc(F)cc3)c2n1 (stereo not given)	none

Screens from PubChem BioAssay.
